Assay results published in the supplement of paper PMC6555819.

Tested on: LXRb:RXRa (NR concentration 270 nM, RXRa partner concentration 90 nM)
Assay: PBM binding z-score (relative to random genomic background probes); higher = stronger binding; sequences stand for … in GC…GCGATTGACAGCGTAGAATGAAGG
Summary of the method: (§1)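 Random background probes are the reference for binding z-scores. These scores derive from regression-normalized fluorescence on custom Agilent 4×180K protein-binding microarrays incubated 1 h with ligand-free nuclear receptor dimers. Binding was detected with antibodies against each partner (one per run).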

| Sequence | PBM binding z-score |
| --- | --- |
| ACTAGTAGGCCAAGTTTGGGTCACTCAAACAAAG | 0.884 |
| ATCTCTAGGTAACAAGTGCAGTGAAAGAGAGGAC | -0.182 |
| GCATATAGGTAATACAAGGTGAAAGTGCGATTGT | 0.725 |
| GATACAGGGACAGCTAGAGGCCAGAGTATGGAAA | -0.674 |
| AGAATGAGGTTACCCAAGATCAGGGAAACGCTTG | 2.48 |
| TCTCGGAGGACACGAAAGGTAAGAGCTCGACATC | -0.242 |
| TCTAGTAGATCAAGCAGGTTAAGAAAGCCTGAGT | 0.194 |
| GGAACGAGGGCTAAGTTGATAGCATCTGTCGACG | -0.796 |
| TTACCAAGGTGAAGGACGTTGATCCCTCTGTAGA | 0.414 |
| GCTTGTAGATCAAGGTTAAGGAAGACTAAGCTAA | 0.363 |
| ATCGAGAGGTCGAAGGTGAGTATACCCACCCGAA | 1.74 |
| TCTGCTAGGTCAACGATGGTCAGCTAATCTGCTA | 1.44 |
| CCTAGTTGCTCAAGGTCACACACGCTATAGGTAC | 3.72 |
| TAGCCTAGGTCATTGGGCCTGTATAGTACGCATC | 2.39 |
| TCTAGTTTGTCACGGAGGTCACACACGACGGGTA | 3.26 |
| GCATAGAGGTAATACAAGGTGAAAGTCCGATTGT | 1.1 |
| GCTACCAGGCCATTTGGGTCACTCAATGACGGGC | 0.301 |
| CCTAGCATGCCAATCTGGGTCACTCAAGGCTTGA | 0.998 |

Tested on: LXRb homodimer (NR concentration 270 nM)
Assay: as above
Summary of the method: as §1

| Sequence | PBM binding z-score |
| --- | --- |
| ATCTCTAGGTAAAGGTAGTTCAGTGAATGCAAAT | 0.769 |
| ACTTTTAGTTGAGACGAGGGCAACCGATAGGTTG | 0.689 |
| TGTTGTAGATCAGCAGGTTAAGAAAGCTGGCCAA | -0.822 |
| CACCCTAGGTCAGGGCCAGTATAGGAGGAACGTT | -0.00593 |
| AGAATGAGGTTATTAAGATCTGGGAATTGCGGTC | -0.139 |
| CGTCCAAGGTCAGAGACGTCAGTGAATGCCGAGT | -0.32 |
| ATCTCTCGGTAACAAGTTCAGTGAAAGAGAGGAC | 0.942 |
| TCTATTAGTTGAAGGGCAACCAACGAGTCCGTTT | 0.122 |
| TCTATTAGTTGCAGGGCAACCGACGAGTCCGTTT | 0.559 |
| CAAACTGGGTCACGAAAGGTCAAAGTCGAATGAC | 2.08 |
| TTCCCAAGGTGAAAGGTCGTTGATGCACGCCTTG | -0.253 |
| CGTACAAGGTCATAGGAGGTCAGTGAAGACAGAT | 1.33 |
| CCTAGCAGGCCACTCTGGGTCACTCAAGGCTTGA | -0.897 |
| AGTCAAAGTTCATCTAGGTAACGTACGATATGCT | 1.59 |
| CAAACTAGGTCATGAAAGGTCAAAGTCGAATGAC | 2.86 |
| CGTCCAAGTTCAAGGTAACGTAACAGAAAGCAGC | 0.319 |
| CAAACTAGGTCGCAGAGGTCAAAGTCCGTGCGTA | 1.26 |
| CCTATTAGTTGACCATAAGGGCAACGGAAGCTCG | 0.609 |
| CAAACTAGGTCACGAAAGGACAAAGTCGAATGAC | 0.368 |
| CCTCTGAGGACAGAAGGTCAGAGCTGTCCGCTTT | -0.446 |

| Sequence | PBM binding z-score |
| --- | --- |
| TCTACTAGTTGAAGGGCAACCGACGAGTCCGTTT | -0.37 |
| GCTAGCAGGCCATGTGGGTCACTCAATGACGGGC | -1.04 |
| ACTAGTAGGCCAAGTTTGGGTCACTCAAACAAAG | -0.17 |
| ATCTCTAGGTAACAAGTGCAGTGAAAGAGAGGAC | 0.699 |
| GCATATAGGTAATACAAGGTGAAAGTGCGATTGT | -0.0302 |
| GATACAGGGACAGCTAGAGGCCAGAGTATGGAAA | -0.57 |
| AGAATGAGGTTACCCAAGATCAGGGAAACGCTTG | -0.333 |
| TCTCGGAGGACACGAAAGGTAAGAGCTCGACATC | -1.12 |
| TCTAGTAGATCAAGCAGGTTAAGAAAGCCTGAGT | -0.909 |
| GGAACGAGGGCTAAGTTGATAGCATCTGTCGACG | -0.848 |
| TTACCAAGGTGAAGGACGTTGATCCCTCTGTAGA | -0.656 |
| GCTTGTAGATCAAGGTTAAGGAAGACTAAGCTAA | -0.628 |
| ATCGAGAGGTCGAAGGTGAGTATACCCACCCGAA | -0.284 |
| TCTGCTAGGTCAACGATGGTCAGCTAATCTGCTA | -0.144 |
| CCTAGTTGCTCAAGGTCACACACGCTATAGGTAC | 1.6 |
| TAGCCTAGGTCATTGGGCCTGTATAGTACGCATC | -0.0318 |
| TCTAGTTTGTCACGGAGGTCACACACGACGGGTA | 1.43 |
| GCATAGAGGTAATACAAGGTGAAAGTCCGATTGT | -0.79 |
| GCTACCAGGCCATTTGGGTCACTCAATGACGGGC | -0.419 |
| CCTAGCATGCCAATCTGGGTCACTCAAGGCTTGA | -0.652 |
